Assay in all cases: NCI-60 one-dose screen, 48 h (100 = growth as untreated, 0 = no growth, -100 = all killed)
Common to all, as to settings: 10 µM unless noted

Assay [1] deals with T-47D breast.
Assay [2] has as its system BT-549 breast.
Assay [3] has as its system MDA-MB-435 melanoma.
The subject of assay [4] is SW-620 colon.
The subject of assay [5] is MCF7 breast.
Assay [6] has as its system HCT-116 colon.
The test system of assay [7] is HCC-2998 colon.
Assay [8] concerns KM12 colon.

Compounds without any hit were thinned out: in the full panel of roughly 83,000, 20% have a hit.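 96-well plates, one dose, 48 hours. Percent growth reported; active if below 10.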 A number with no mark means an inactive call. Active and inactive are the calls of the source.

From PubChem BioAssay (NCI) come the findings set out here.

On to `C/C(=N\O)c1ccc(NC(=O)CSc2nnc(-c3cc(-c4ccc(S(C)(=O)=O)cc4)nc4ccccc34)n2-c2ccccc2)cc1`, for which the growth in assay [1] was 63%; in assay [2], 88.2%; in assay [3] it was 93.5%; in assay [4], 97.4%; in assay [5], 85.6%; in assay [6] it was 83.7%. The growth in assay [7] is 105%; in assay [8], 81.9%.

As for `NS(=O)(=O)c1ccc(C(=O)NN2C(=O)c3c(Br)c(Br)c(Br)c(Br)c3C2=O)cc1`, the growth is 83.1% in assay [1]; 106% in assay [2]; 103% in assay [3]; 101% in assay [4]; 81.4% in assay [5]; 99.7% in assay [6]. Further, the figures for the growth in assay [7] and in assay [8] were 111% and 97.5%, respectively.

Turning to `CN(C)S(=O)(=O)Oc1ccc(-c2sc3cc(OS(=O)(=O)N(C)C)ccc3c2C(=O)c2ccc(OCCN3CCCCC3)cc2)cc1`, the growth was 44.8% in assay [1]; 79.6% in assay [2]; 78.6% in assay [3]; 30.5% in assay [4]; 26.4% in assay [5]; 40.8% in assay [6]. In addition, the growth in assay [7] was 89.2%; in assay [8], 73.7%.

For the compound `Cc1nn(-c2cc(NC3CCC(O)CC3)c3c(=O)[nH]c(CCC(F)(F)F)cc3c2)c2c1C(=O)CC(C)(C)C2` (stereo unspecified), the growth in assay [1] is 62.9%; in assay [2], 43.8%; in assay [3], 19.3%; in assay [4], 24.1%; in assay [5], 26.5%; in assay [6] it was 38%. Further, the growth in assay [7] is 10.9%; in assay [8], 23.4%.

On to `CCOC(=O)c1nn(CC(O)c2ccccc2)c(NC(=O)Nc2cccc(F)c2)c1C` (stereo unspecified), for which the growth in assay [1] is 90.1%; in assay [2] it was 101%; in assay [3], 99.9%; in assay [4], 95.9%; in assay [5], 91.3%; in assay [6], 96.4%. In addition, the values for the growth in assay [7] and in assay [8] were 98.3% and 104%, respectively.

For the compound `CCc1ccc(CCC(=O)Nc2ncc(Cc3cc(Cl)ccc3Cl)s2)o1`, the growth was 44% in assay [1]; 36.4% in assay [2]; -42.6% (active) in assay [3]; 24.1% in assay [4]; 14% in assay [5]; 17.5% in assay [6]. In addition, the growth is 19.7% in assay [7] and 20.3% in assay [8].

In the case of `COc1ccc(CNc2c3ccccc3nc3ccccc23)c(OC)c1`, the growth in assay [1] is 52.9%; in assay [2], 66.7%; in assay [3] it was 38.7%; in assay [4] it was 20.7%; in assay [5], 14.5%; in assay [6], 12.8%. Also, the growth in assay [7] was 35.6%; in assay [8], 54.3%.

As to `CCNC(=O)Oc1ccc(/C(=C(/C)Cc2ccc(OC)cc2)c2ccc(OCCN3CCCCC3)cc2)cc1`, the growth is 42.5% in assay [1]; 92.5% in assay [2]; 68.1% in assay [3]; 77.8% in assay [4]; 29.9% in assay [5]; 49.2% in assay [6]. Further, the growth was 67.9% in assay [7] and 67.8% in assay [8].

Turning to `CN(CCCNC(=O)Cc1ccc2ccc3cccc4ccc1c2c34)CCCNc1cc(-c2ccc3ccccc3c2)nc2ccccc12`, the growth was -67% (active) in assay [1]; -4.41% (active) in assay [2]; -63.4% (active) in assay [3]; -69.4% (active) in assay [4]; -86.2% (active) in assay [5]; -85.4% (active) in assay [6]. Further, the growth in assay [7] is -89.1% (active); in assay [8] it was -80% (active).

Regarding `CCCCCCCC/C=C\CCCCCCCCOc1ccc(CC(=O)NCC[N+]2(C)CCOCC2)cc1`, the growth in assay [1] was 84.2%; in assay [2] it was 78.1%; in assay [3] it was 89.1%; in assay [4] it was 81.2%; in assay [5], 81.7%; in assay [6], 73.8%. The growth in assay [7] is 56.2%; in assay [8], 51.3%.

With `Cc1ccc2c(=O)cc(C(=O)Nc3sc4c(c3C(=O)NCc3cccnc3)CCCC4)oc2c1C`, the growth was 94% in assay [1]; 107% in assay [2]; 101% in assay [3]; 101% in assay [4]; 96.8% in assay [5]; 109% in assay [6]. Further, the growth was 106% in assay [7] and 97.1% in assay [8].

Turning to `O=C(CSc1nnc(-c2cc(-c3ccccc3)nc3ccccc23)n1-c1ccccc1)Nc1ccc(C(=O)/C=C/c2ccc(Cl)cc2)cc1`, the growth was 73.8% in assay [1]; 92.4% in assay [2]; 96.5% in assay [3]; 93.3% in assay [4]; 78.5% in assay [5]; 86.5% in assay [6]. Also, the growth in assay [7] is 100%; in assay [8], 75.4%.

As for `CNC(C)[C@H]1CCC2C3CC=C4C(=O)[C@@H](NC(=O)C=C(C)C)CC[C@]4(C)C3CC[C@@]21C` (stereo partly specified), the growth in assay [1] was -21% (active); in assay [2], 35.9%; in assay [3] it was -40.6% (active); in assay [4] it was -52% (active); in assay [5] it was -41.8% (active); in assay [6] it was -30% (active). The growth in assay [7] is -6.4% (active); in assay [8], 10.1%.

`Cc1ccc(/C=C(\C#N)n2nnc3cc(F)c(F)cc32)cc1`: the growth in assay [1] is -10.3% (active); in assay [2] it was -18.4% (active); in assay [3] it was -35.4% (active); in assay [4], 9.9% (active); in assay [5], 12.6%; in assay [6], -76.6% (active). Further, the figures for the growth in assay [7] and in assay [8] were -10.6% (active) and 8% (active), respectively.

For the compound `N#Cc1cccc(C2C3=C(COC3=O)N(CCO)c3cc4c(cc32)CCC4)c1` (stereo unspecified), the growth was 68.9% in assay [1]; 33.5% in assay [2]; -32.7% (active) in assay [3]; 21.2% in assay [4]; 23.2% in assay [5]; 8.71% (active) in assay [6]. The growth in assay [7] was 12.7%; in assay [8], 11%.

With `O=C1c2ccccc2C(=O)c2c1cc1c(c2[N+](=O)[O-])OCO1`, the growth was 4.66% (active) in assay [1]; 15.8% in assay [2]; 56.3% in assay [3]; 7.14% (active) in assay [4]; 3.53% (active) in assay [5]; 1.94% (active) in assay [6]. Besides, the growth in assay [7] is -46.4% (active); in assay [8], 0.869% (active).

For `COc1cc(C(=O)n2nc(N3CCOCC3)c3cc(-n4cccc4)ccc32)cc(OC)c1OC`, the growth in assay [1] was 60.5%; in assay [2] it was 56.2%; in assay [3], 75.2%; in assay [4], 67.5%; in assay [5], 52.1%; in assay [6], 48.6%. The growth in assay [7] was 99.7%; in assay [8], 81.8%.

Take `COc1ccc(-c2nc(/C=C3\C(=O)N(C)c4ccccc43)c3ccccn23)cc1`: the growth was 76% in assay [1]; 104% in assay [2]; 104% in assay [3]; 84.7% in assay [4]; 61.9% in assay [5]; 56.5% in assay [6]. For the same compound, the growth in assay [7] is 102%; in assay [8], 93.7%.

As to `COC(=O)c1c2c(n3ccccc13)C(=O)c1ccccc1C2=O`, the growth in assay [1] was 73.4%; in assay [2] it was 68.1%; in assay [3] it was 84.6%; in assay [4], 40.9%; in assay [5], 42.5%; in assay [6] it was 27.9%. The growth in assay [7] was 88.3%; in assay [8] it was 49.7%.

As to `Cc1ccc(C(=O)Nc2cccc(C#Cc3cccc4[nH]nc(N)c34)c2)cc1C(F)(F)F`, the growth was 46.3% in assay [1]; 86.6% in assay [2]; 62.4% in assay [3]; 65.4% in assay [4]; 59.8% in assay [5]; 25.2% in assay [6]. For the same compound, the growth in assay [7] was 51%; in assay [8], 64.3%.

As for `COc1ccc(Cn2cc3c(c2-c2ccccc2)CCc2cnoc2-3)cc1`, the growth was 64.7% in assay [1]; 45.3% in assay [2]; 3.43% (active) in assay [3]; 18.3% in assay [4]; 14.6% in assay [5]; 0.167% (active) in assay [6]. For the same compound, the figures for the growth in assay [7] and in assay [8] were 12.5% and 0.62% (active), respectively.

Turning to `O=C1Nc2ccccc2/C1=C\c1c[nH]c2ccc(Br)cc12`, the growth in assay [1] is 26.6%; in assay [2], 116%; in assay [3], 69%; in assay [4], 93.7%; in assay [5], 29.5%; in assay [6], 85.8%. Moreover, the growth in assay [7] was 71.6%; in assay [8], 12.9%.

In the case of `C#CCn1cnc2cnc(Nc3cccc(NC(=O)C=C)c3)nc21`, the growth in assay [1] is 66% [6.25 µM]; in assay [2], 60.9% [6.25 µM]; in assay [3], 60.6% [6.25 µM]; in assay [4], 91.2% [6.25 µM]; in assay [5], 77.4% [6.25 µM]; in assay [6], 86.4% [6.25 µM]. In addition, the figures for the growth in assay [7] and in assay [8] were 97.9% [6.25 µM] and 91.9% [6.25 µM], respectively.

On to `COC(=O)c1ccc(NC(=O)Nc2ccc(C(=O)OC)cc2)cc1`, for which the growth in assay [1] is 89%; in assay [2], 99%; in assay [3], 109%; in assay [4], 112%; in assay [5], 96.1%; in assay [6], 95.3%. The growth in assay [7] was 108%; in assay [8] it was 113%.

With `O=S(=O)(Oc1ccc(Br)cc1)c1ccc(Cl)cc1`, the growth is 88.5% in assay [1]; 99.8% in assay [2]; 104% in assay [3]; 102% in assay [4]; 91.7% in assay [5]; 98.6% in assay [6]. Besides, the results for the growth in assay [7] and in assay [8] were 83.2% and 99.3%, respectively.

Take `FC(F)(F)Oc1cccc(-c2cnc3ccc(-c4ccncc4)nn23)c1`: the growth in assay [1] was -0.156% (active); in assay [2] it was 25.2%; in assay [3], 12.3%; in assay [4] it was 23.2%; in assay [5], 10.7%; in assay [6] it was 10.8%. Also, the figures for the growth in assay [7] and in assay [8] were 32.5% and 8.63% (active), respectively.

Regarding `CN(Cc1cnc2nc(N)nc(N)c2n1)c1ccc(C(=O)NC(CCC(=O)O)C(=O)O)cc1Br` (stereo unspecified), the growth in assay [1] was 44.3%; in assay [2], 61.9%; in assay [3], 39.5%; in assay [4], 28.6%; in assay [5], 19%; in assay [6], 19.8%. Moreover, the growth is 57.1% in assay [7] and 28.4% in assay [8].
